Whole data set: some 33,000 sequences, median “E-score (-0.5 to 0.5)” near -0.036, cut for the highest 2% near 0.37. This is one part of a sample in which the highest values are shown more often than they occur.
target: T1, Yer064c (UniProt P40041); assay: PBM E-score (8-mer binding enrichment) (E-score (-0.5 to 0.5)); higher = stronger / more preferred TF binding; details: protein concentration: 200 nM; construct: GST-full length
T1 sequence: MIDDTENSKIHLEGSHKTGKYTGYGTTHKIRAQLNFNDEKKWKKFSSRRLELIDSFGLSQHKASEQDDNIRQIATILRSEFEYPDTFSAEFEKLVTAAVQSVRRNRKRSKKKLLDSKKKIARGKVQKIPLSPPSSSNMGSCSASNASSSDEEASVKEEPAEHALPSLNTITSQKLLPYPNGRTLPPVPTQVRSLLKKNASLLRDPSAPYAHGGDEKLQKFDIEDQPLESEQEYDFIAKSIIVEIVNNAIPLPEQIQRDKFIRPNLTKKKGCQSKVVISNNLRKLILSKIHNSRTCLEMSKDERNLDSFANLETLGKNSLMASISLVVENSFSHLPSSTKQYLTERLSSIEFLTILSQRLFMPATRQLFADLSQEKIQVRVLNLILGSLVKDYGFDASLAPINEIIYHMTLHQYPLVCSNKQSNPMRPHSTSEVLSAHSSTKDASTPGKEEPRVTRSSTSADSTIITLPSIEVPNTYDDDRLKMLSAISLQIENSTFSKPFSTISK
Procedure, shortened: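 Masliner-normalised scans of fluorescent anti-GST signal were the basis for scoring. That signal came from GST-tagged yeast transcription factors applied at about 100-200 nM to double-stranded universal all-10-mer Agilent arrays on fresh or once-stripped slides. Each ungapped eight-base word, pooled with its reverse complement, received an E-score from the Universal PBM Analysis Suite.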

Row | Sequence | PBM E-score
1 | CTGAGTAA | 0.204
2 | GACTCGAA | 0.396
3 | GATGTGGA | 0.0614
4 | CCAAGCTC | -0.22
5 | ATAATCAC | 0.385
6 | AAGACTGC | 0.137
7 | AGGTAGTC | 0.407
8 | CCGGGCCC | -0.315
9 | GGTCAATA | 0.108
10 | AATCACCA | 0.374
11 | CTCTCCAC | -0.0601
12 | TACTAAAA | -0.00832
13 | CACTCCTC | -0.206
14 | CGTCACAC | -0.155
15 | AGGTCTTA | 0.0474
16 | CAAAGTCA | 0.399
17 | CGGCCCGA | -0.157
18 | GGTCACGA | 0.0181
19 | CAATCACA | 0.346
20 | ATTGACAC | 0.0304
21 | AATTGTAG | 0.13
22 | ATATCATC | -0.113
23 | GAGGCGGA | -0.0783
24 | AGCCCGGG | -0.144
25 | CACTTCAA | -0.0203

Row | Sequence | PBM E-score
26 | TGATTTAA | 0.407
27 | ATTCACCC | 0.0614
28 | CGAAATCA | 0.309
29 | GAGTCGCA | 0.438
30 | GGTACTTA | -0.0396
31 | ATCACAGG | 0.166
32 | AGTGAGAG | -0.0545
33 | GAAGACGC | -0.193
34 | GGCCGGGA | -0.134
35 | AATCAGAT | 0.329
36 | AGTCCTAT | 0.306
37 | AGAGGCGG | -0.16
38 | CCCAGCTA | -0.0347
39 | GACTCTGC | 0.376
40 | ACGAAGGG | -0.192
41 | GCCAGCAA | -0.238
42 | CAAGAGTC | 0.434
43 | AATATTGT | 0.0413
44 | AGTCAAAC | 0.35
45 | GACTCACA | 0.472
46 | GGCAGTGA | 0.0347
47 | CGCTCCCG | 0.17
48 | GGGAGACC | -0.259
49 | CAAGAGTA | 0.106
50 | GGAGATCC | -0.237

Row | Sequence | PBM E-score
51 | ATTGGATC | -0.0186
52 | CGCTTCCA | -0.24
53 | GGAAGTGA | 0.0158
54 | AATGACCA | 0.0838
55 | AACTTCCG | 0.0922
56 | CGACTCAA | 0.474
57 | GCGGAACA | 0.0307
58 | GGGAGTTA | -0.0443
59 | ACATCGGA | 0.0356
60 | ATGGCGGG | -0.0628
61 | CAGTCCTA | 0.183
62 | CATCACCA | -0.0269
63 | GATAGTAA | 0.149
64 | ACGGCTAT | -0.24
65 | CTGATTTC | 0.222
66 | GAGAGGAA | -0.0878
67 | CCATCGGA | -0.00521
68 | CTAGAGTC | 0.366
69 | CGACTCAG | 0.45
70 | GCTAGTTA | 0.00744
71 | GTTATCAA | 0.041
72 | AACTAGTC | 0.355
73 | ATAGTCAA | 0.402
74 | ACAGAGTC | 0.37
75 | GACGTCGA | -0.14

Row | Sequence | PBM E-score
76 | ACGAGTCC | 0.289
77 | CTCGAGAC | 0.163
78 | ATCAGTCA | 0.434
79 | AACTCTAC | -0.212
80 | GAAGTCAC | 0.433
81 | ATGACTTC | 0.469
82 | ACTCAGTC | 0.411
83 | ATGACAAG | 0.0335
84 | AGCTTTCA | -0.0821
85 | AGTCATAG | 0.482
86 | AGACAGCC | -0.181
87 | AATCAGGG | 0.271
88 | GAAGAGTC | 0.426
89 | CATGTTCC | -0.138
90 | GGGACTTA | -0.0167
91 | GGACTACC | 0.284
92 | AGGCATTG | -0.171
93 | AACGACAC | -0.105
94 | AATGAGGA | -0.00162
95 | CAATCATA | 0.371
96 | CAGCAAGA | -0.11
97 | AACTTTGG | -0.0438
98 | CTTAATAA | 0.136
99 | CGTCATTA | -0.0609
100 | AGAGTCCC | 0.0408

Row | Sequence | PBM E-score
101 | ACTCATCA | 0.412
102 | AACTCCTA | -0.137
103 | CGTCAATC | 0.17
104 | AGTAAAAG | 0.0408
105 | CTCTGTCC | -0.14
106 | TAATCCGA | 0.205
107 | GTCGTCAC | 0.142
108 | ACCAGACT | 0.0775
109 | CAGATGAC | 0.215
110 | GACTACTA | 0.417
111 | AGACACTG | 0.0291
112 | TGCCCCAA | 0.0126
113 | CAAAATCC | 0.087
114 | CGATCGTA | 0.05
115 | ACGGAGTA | -0.0195
116 | CGAATCCC | -0.125
117 | GATAATCA | 0.384
118 | ACAGTCGG | 0.181
119 | AAGTTGTA | -0.0146
120 | AGTCAAGA | 0.414
121 | GTCACTCA | 0.334
122 | AGCGCCGA | -0.00218
123 | ACCTGACG | -0.192
124 | GATCACGC | 0.18
125 | CGCCGAAA | -0.059

Row | Sequence | PBM E-score
126 | GGGAGTAA | 0.00383
127 | ATGTCATG | 0.214
128 | GGTTGGGA | 0.00893
129 | AATAGTCA | 0.478
130 | AGAGGTGC | -0.25
131 | CACCCATC | 0.102
132 | AAGCGACT | 0.369
133 | GAAGACTA | 0.444
134 | ATTTCTTC | -0.058
135 | AGAGTCAC | 0.485
136 | GCTCACAA | 0.0192
137 | ATACTCAG | 0.214
138 | CACTAAAC | 0.108
139 | GGAGTCCC | 0.189
140 | AATCACGA | 0.347
141 | GAATGAGA | 0.0143
142 | CAGGGGGC | -0.337
143 | CACTTTGA | 0.184
144 | CGTCACAA | -0.0973
145 | ATCCTGGG | -0.0196
146 | TAGTCAGA | 0.457
147 | AATTTTGT | 0.161
148 | CACGAGTA | 0.0787
149 | CAGAGTCG | 0.324
150 | AGCCATAG | 0.199

Row | Sequence | PBM E-score
151 | AGTCGATA | 0.179
152 | ATAAAAAA | 0.112
153 | GACGTTCA | -0.12
154 | CTAGTCGA | 0.214
155 | ATCGTCAA | 0.0919
156 | CAGACTTC | -0.103
157 | GACTCACC | 0.478
158 | ACTTATCG | 0.0591
159 | ATAGAGTC | 0.371
160 | AACTAGCA | -0.00106
161 | AAGGACTC | 0.39
162 | AGCAGGAG | -0.0429
163 | CACCGTTA | 0.0864
164 | CGAGACTA | 0.37
165 | GTGGCAAC | -0.295
166 | AATCATTG | 0.43
167 | CCAGTCAG | 0.248
168 | AACGAGTA | 0.171
169 | ATAGTCTG | 0.177
170 | GACTATTA | 0.379
171 | CTAGTCCC | -0.135
172 | ATGAGTGC | 0.226
173 | CCTACCCA | -0.0884

Source: the supplement of paper PMC3334620
